# Assay results as given in PubChem BioAssay AID2315 (National Center for Advancing Translational Sciences (NCATS), 2010).
# The whole screen tested about 290,000 compounds, of which about 27,000 (9.3%) were called active. This excerpt belongs to a sample that is enriched for actives. Values without a mark were called inactive. No stated cut-off is given here; in the data, active means inhibition mostly above about 28% (no sharp cut-off); inactive means mostly below about 43%.
# Assay: A qHTS for Small Molecule Inhibitors of Shiga Toxin; on inhibition: 0% is about no effect
# Conditions: Vero cells, Shiga toxin protein synthesis inhibition reporter; at 38.7 µM, stronger effect = higher value
row,SMILES,inhibition
1,COc1cc(C(=O)NCc2nnc(SCC(=O)c3ccc(Cl)cc3)o2)cc(OC)c1OC,-10.7%
2,Cc1nc2ccccc2nc1N/N=C/c1ccc(O)cc1O,55.6% (active)
3,COc1ccc(NC(=O)CCn2ccnc2)c(OC)c1,-6.3%
4,CC1(C)CC(=O)C2=C(C1)Nc1cc(C(=O)c3ccccc3)ccc1NC2c1ccccn1 (stereo not drawn),-5.56%
5,NS(=O)(=O)c1ccc(NC(=S)NC(=O)c2cccc(Br)c2)cc1,4.4%
6,CCn1c(C)cc(=O)cc1-c1ccc(Cl)cc1,-5.82%
7,CC1(C)c2[nH]c3ccccc3c2C[C@H]2C(=O)N(N)CC(=O)N21,11.8%
8,CC1CCCCC1NC(=O)/C(C#N)=C/C=C/c1ccccc1[N+](=O)[O-] (stereo not drawn),52.2% (active)
9,Cc1ccc(CNC(=O)CCC(=O)N2CC(C)Sc3ccccc32)cc1 (stereo not drawn),10.9%
10,COc1cc2c(cc1OC)/C(=C/C(=O)c1ccc(NC(C)=O)cc1)NCC2,-6.51%
11,COC(=O)Cc1ccc(N(Cc2ccccc2F)S(=O)(=O)c2ccc(Br)cc2)cc1,9.28%
12,CCOc1cc(CN2CCN(C(=O)CC(C)C)CC2)ccc1OC,21.9%
13,CC(=O)N1CCN(CC(=O)Nc2ccc(SC(F)F)cc2)CC1,-12.2%
14,CNC(=O)C(=O)N/N=C/c1ccccn1,35.4%
15,O=C(c1ccc(F)cc1)N1CCCC(c2nc(-c3cccs3)no2)C1 (stereo not drawn),16.4%
16,Cc1cccc(-c2nnc(SCC(=O)O)n2Cc2ccccc2)c1,-7.35%
17,Cc1cccc(NC(=S)NCCN(C2CCCCC2)C2CCCC2)c1,19.2%
18,CC(=O)Nc1ccc(Nc2ncnc3c2nnn3Cc2ccccc2Cl)cc1,-4.64%
19,O=C(NC1Cc2ccccc2C1)c1cc(COc2cccc(C(F)(F)F)c2)on1,-0.154%
20,Cc1ccc(/C=N/NC(=O)CN2CCN(Cc3ccccc3)CC2)s1,14.8%
21,COc1ccc(CC(=O)NC2CCSc3ccccc32)cc1OC (stereo not drawn),-2.96%
22,CC(=O)Nc1cc2ccc(OC(C)=O)cc2oc1=O,-11.8%
23,COc1ccccc1-n1c(C)nc2cc(C(=O)NCc3ccc4c(c3)OCO4)ccc21,11.2%
24,O=C(CN1C(=O)/C(=C\c2ccccc2F)SC1=S)Nc1nc2ccccc2s1,51.7% (active)

row,SMILES,inhibition
1,CCCn1c(C(O)c2ccc(OCC)cc2)nc2ccccc21 (stereo not drawn),-6.45%
2,O=C(NCCSc1ccccc1)c1ccco1,80.2% (active)
3,O=C(Nc1ccccc1)OCc1cc(-c2ccc(Cl)cc2)on1,-25%
4,CC(=O)NS(=O)(=O)c1ccc(NC(=O)C2C3C=CC(C3)C2C(=O)O)cc1 (stereo not drawn),-8.78%
5,COc1ccc(C(C(O)C(=O)c2c[nH]c3ccccc23)N2CCN(c3ccccc3)CC2)cc1 (stereo not drawn),-5.67%
6,Cc1ccc(N2CCN(/N=C/c3cccs3)CC2)cc1,13.1%
7,Cc1cnc(NC(=O)c2ccc(Cl)nc2)s1,109% (active)
8,Cc1nc(COc2cccc(Cl)c2)sc1C(=O)/C=C/N(C)C,48.6%
9,CCOC(=O)C1C/C(=C\C(C)=O)c2cccc(C(F)(F)F)c2O1 (stereo not drawn),inactive
10,COc1cccc(CNC(=O)c2nnn(CC(=O)Nc3cc(C)ccc3C)c2N)c1,-3.78%
11,CCc1ccc(NC(=O)CCNS(=O)(=O)c2cccs2)cc1,53.4% (active)
12,O=c1nc(N/N=C/c2ccco2)cn[nH]1,84% (active)
13,COC(=O)/C=C/C(=O)NCc1ccco1,18.7%
14,COc1ccc(CNC(=O)c2cc(C(=O)C3CC3)c[nH]2)cc1,27.9%
15,Cc1cc(C)c(NC(=O)CSc2nc3ccncc3[nH]2)c(C)c1,-6.43%
16,Cc1nn(CC(=O)Nc2ccc(F)cc2)c(=O)c2ccccc12,-1.35%
17,O=C(C1CCCN(S(=O)(=O)c2ccc([N+](=O)[O-])cc2)C1)N1CCCCC1 (stereo not drawn),2.21%
18,Cc1ccc2oc(C(=O)N3CCN(C)C[C@@H]3C(C)C)c(C)c2c1,42.3% (active)
19,O=C(O)c1cc(S(=O)(=O)NC2CCCc3ccccc32)ccc1O (stereo not drawn),16.7%
20,CCOc1ccc(N(C(=O)c2snc(C(N)=O)c2N)C(C(=O)NCC2CCCO2)c2c[nH]c3ccccc23)cc1 (stereo not drawn),-13.1%
21,O=C(Nc1ccccc1)c1ccc(NC(=O)c2cccs2)cc1,-21.1%
22,Cc1cc(C)c(SCCc2ccncc2)c(C)c1,-4.14%
23,CCCCN(CC)C(=O)C1CCCN(S(=O)(=O)c2cccc3nsnc23)C1 (stereo not drawn),-4.85%
24,O=C(NCc1ccccn1)C1CCN(S(=O)(=O)c2ccc(Br)cc2)CC1,-33.7%
